KB-V1 MDR tox – qHTS assay for MDR1-selective chemotherapeutics: Primary screen using the drug-selected MDR subline cells KB-V1 | KB-V1 MDR cells viability, CellTiter-Glo, 72 h | Potency, µM (doses to about 46.1 µM), usual class: cytotoxic | actives 3.4% (n = 400,000) | AID 1347076, 2019; further: nearly all actives have a fitted effect of over 60% in size
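Cytotoxicity toward P-gp-expressing KB-V1 cells was determined as loss of CellTiter-Glo luminescence after 72 h at 37 degrees C. Compounds were tested in quantitative HTS format across a concentration range, with curves fitted to normalized data.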
KCNH2 3.1 block – qHTS for Inhibitors of KCHN2 3.1: Mutant qHTS. Potassium voltage-gated channel subfamily H member 2, brain isoform KCNH2 3.1 (human). U2OS KCNH2 3.1, thallium flux FluxOr; stronger effect = lower value. activity change, % (tested at about 1.8 µM). actives 0.95% (n = 340,000). AID 720553, 2013;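 active means maximum activity change below -70%; inconclusive means maximum activity change from -70% to -50%; inactive means maximum activity change above -50%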;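 further: thallium influx rate constant from kinetic fluorescence after stimulation buffer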
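Thallium flux read-out: FluxOr dye with Red40 quencher in HBSS/HEPES, 45 min at RT. Rate constants from kinetic reads were normalized to positive and negative DMSO controls. Cells: U2OS virally expressing the 3.1 isoform.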
SW480 rerep – A quantitative high throughput screen for small molecules that induce DNA re-replication in SW480 colon adenocarcinoma cells; SW480 DNA re-replication, Hoechst DNA content imaging, 48 h; actives 1.8% (n = 340,000); Potency, µM (top dose mostly 46.1 µM), hits mostly activators; further: nearly all actives have a fitted effect of over 55% in size
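SW480 cells exposed to compounds for 48 hr at 37 C, 5% CO2, then Hoechst-stained 40 min. Nuclear DNA content imaged by fluorescence scanning (405 nm excitation, 500-530 nm emission); re-replication scored as increased high-intensity nuclei.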
KCNH2 WT inh – qHTS for Inhibitors of KCHN2 3.1: Wildtype qHTS; AID 720551, 2013; U2OS, BacMam KCNH2, thallium flux FluxOr; stronger effect = lower value; activity change, % at 1.84 µM; actives 0.37% (n = 340,000);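 active means maximum activity change below -70%; inconclusive means maximum activity change between -70% and -50%; inactive means maximum activity change above -50%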
Target sequence (Q12809 whole entry, looked up): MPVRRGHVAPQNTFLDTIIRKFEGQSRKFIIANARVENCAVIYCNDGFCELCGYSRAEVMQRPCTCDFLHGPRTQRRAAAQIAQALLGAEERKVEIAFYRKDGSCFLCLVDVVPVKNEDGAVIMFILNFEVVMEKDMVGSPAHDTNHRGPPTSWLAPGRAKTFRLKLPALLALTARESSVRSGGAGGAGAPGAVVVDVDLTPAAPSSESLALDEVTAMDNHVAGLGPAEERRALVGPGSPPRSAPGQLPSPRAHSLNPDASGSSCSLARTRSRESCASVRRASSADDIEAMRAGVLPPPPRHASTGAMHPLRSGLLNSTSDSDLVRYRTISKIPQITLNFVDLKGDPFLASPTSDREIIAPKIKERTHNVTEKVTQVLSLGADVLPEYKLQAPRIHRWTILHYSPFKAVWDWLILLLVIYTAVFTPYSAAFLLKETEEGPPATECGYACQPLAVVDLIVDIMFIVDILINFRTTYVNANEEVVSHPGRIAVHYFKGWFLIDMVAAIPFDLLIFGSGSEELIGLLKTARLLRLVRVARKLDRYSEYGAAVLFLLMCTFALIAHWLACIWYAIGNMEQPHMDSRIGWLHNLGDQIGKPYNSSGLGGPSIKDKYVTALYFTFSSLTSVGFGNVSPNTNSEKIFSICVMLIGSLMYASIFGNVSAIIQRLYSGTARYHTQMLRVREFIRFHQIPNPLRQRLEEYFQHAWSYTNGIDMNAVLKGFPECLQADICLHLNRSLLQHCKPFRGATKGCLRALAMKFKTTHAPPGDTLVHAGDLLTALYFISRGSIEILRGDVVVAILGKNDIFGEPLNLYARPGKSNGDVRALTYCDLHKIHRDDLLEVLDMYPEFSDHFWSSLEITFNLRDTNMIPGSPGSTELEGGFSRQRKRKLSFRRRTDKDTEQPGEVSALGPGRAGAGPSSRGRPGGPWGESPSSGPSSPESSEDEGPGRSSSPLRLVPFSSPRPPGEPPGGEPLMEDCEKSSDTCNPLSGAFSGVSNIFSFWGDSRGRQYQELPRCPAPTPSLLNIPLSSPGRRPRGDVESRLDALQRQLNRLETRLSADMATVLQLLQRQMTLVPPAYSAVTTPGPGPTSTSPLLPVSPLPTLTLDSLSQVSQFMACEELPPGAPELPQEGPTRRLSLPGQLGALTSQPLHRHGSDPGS
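U2OS cells transduced with wild-type KCNH2 virus are loaded with FluxOr dye for 45 min, and thallium flux is measured in kinetic reads before and after stimulation buffer. Rate constants are normalized to DMSO controls.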
MCF10A rereplic – A quantitative high throughput screen for small molecules that induce DNA re-replication in MCF 10a normal breast cells; actives 2.9% (n = 350,000); MCF 10A DNA re-replication, Hoechst nuclear intensity, 48 h; Potency, µM (top dose mostly 46.1 µM), usual class: activators; further: nearly all actives have a fitted effect of over 50% in size
KB-3-1 tox – qHTS assay for MDR1-selective chemotherapeutics: Primary screen using the parental adenocarcinoma cell KB-3-1. actives 1.4% (n = 400,000). Potency, µM (doses to about 46.1 µM), usual class: cytotoxic. AID 1347075, 2019. KB-3-1 viability, CellTiter-Glo ATP luminescence, 72 h; further: nearly all actives have a fitted effect of over 60% in size
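KB-3-1 parental drug-naive adenocarcinoma cells in DMEM/10% FBS, incubated 72 h at 37 C with pin-transferred compounds across a concentration series. Viability by CellTiter-Glo luminescence; concentration-response curves fitted after normalization.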
Each line names hits and unclear results; the compound was inactive in the other large screens. Compounds with a hit are over-represented: about 7.6% of the library has one in this group of screens. Unless noted, the call rests on the fitted dose curve; in most records, active means well fitted curve in the direction sought with a large enough effect; inconclusive means small, poorly fitted or top-dose-only effect, or another doubt; inactive means no such curve, though single readings can be large; an effect the other way counts as inactive or inconclusive.

Cc1cccc(-n2c(CNC(=O)c3cccc(F)c3)nnc2SCC(=O)Nc2ccccc2F)c1	none (no result: KCNH2 3.1 block, SW480 rerep, KCNH2 WT inh, MCF10A rereplic)
Cc1ccc(C(=O)C[n+]2ccc(Cc3ccccc3)cc2)cc1	KB-3-1 tox 4.6µM
COc1ccc(NS(=O)(=O)c2cccc(C(=O)N/N=C/c3ccccn3)c2)cc1	none
Cc1cc(C)cc(OCc2nc3ncc(Br)cc3[nH]2)c1	KB-V1 MDR tox 1µM, SW480 rerep 5.2µM, MCF10A rereplic inconclusive, KB-3-1 tox 1.3µM
N/C(=N\OC(=O)COc1ccc(Cl)cc1)c1cccnc1	KB-V1 MDR tox inconclusive
O=C(CSc1nnc2c(n1)[nH]c1ccc(F)cc12)Nc1ccccc1F	none
Cc1ccc(C=NNc2ccc([N+](=O)[O-])cn2)cc1	none
CCOC(=O)c1cccc(NC(=O)C2CCN(S(=O)(=O)c3cccs3)CC2)c1	KB-V1 MDR tox 7.3µM, KB-3-1 tox inconclusive
COc1ccc2nc3ccccc3[n+]([O-])c2c1	none
Cn1c(=O)n(Cc2ccc(Br)cc2)c2ccccc21	KB-V1 MDR tox inconclusive
COc1ccc(C2C(=O)N(C3CCCCC3)CC(=O)N2Cc2ccco2)cc1 (centres undefined)	none
CN(C)c1nc(-c2cn(CCC#N)c3ccccc23)cs1	none
COc1ccc(NC(=O)CSc2nnc(CN3CCOCC3)n2C)cc1Cl	none
CO/N=C1\CCn2c1c(C)c1ccccc12	KB-V1 MDR tox inconclusive
Cn1c(N)c(C(=O)CCl)c(=O)n(Cc2ccccc2)c1=O	KCNH2 3.1 block -115.9, SW480 rerep inconclusive, KB-3-1 tox inconclusive
O=S(Cc1ccc(Cl)cc1)CC(O)COCc1ccc(Cl)cc1 (centres undefined)	KB-V1 MDR tox 16µM
Cc1cc(N2C3CCC2CC(O)(c2ccc(F)cc2)C3)nc(-c2ccccc2)n1 (centres undefined)	KCNH2 3.1 block -72
CCOc1ccc2nc(N(CCN(CC)CC)C(=O)/C=C/c3cccs3)sc2c1	KCNH2 3.1 block -80, SW480 rerep 29µM, KCNH2 WT inh inconclusive, MCF10A rereplic inconclusive
Cc1cccc(Nc2nc(N)c(C#N)c(CC#N)c2C#N)c1	MCF10A rereplic inconclusive
O=C(OCCN1CCCCC1)c1c[nH]c2ccccc12	none
Cc1cc2nc3c(=O)[nH]c(=O)nc-3n(CC(O)C(O)C(O)COP(=O)(O)O)c2cc1C (centres undefined)	none (no result: KB-V1 MDR tox, KCNH2 3.1 block, KCNH2 WT inh, KB-3-1 tox)
Cc1cc(=O)oc2cc(O)cc(OCc3ccccc3)c12	KB-V1 MDR tox 15µM, SW480 rerep inconclusive, MCF10A rereplic 21µM, KB-3-1 tox inconclusive
COc1ccc(C2C(=O)N(C3CCCCC3)CC(=O)N2CC2COc3ccccc3O2)cc1 (centres undefined)	none
Cn1c(CC(=O)NCCO)c(Sc2ccccc2)c2ccccc21	none
O=C(C(=Cc1ccc(F)cc1)C(=O)c1ccccc1)c1ccccc1	KB-V1 MDR tox 21µM, KB-3-1 tox 18µM (no result: KCNH2 3.1 block, SW480 rerep, KCNH2 WT inh, MCF10A rereplic)
O=C(Nc1cc(C(F)(F)F)ccc1Cl)C(Sc1nnc(-c2cccs2)o1)c1ccccc1 (centres undefined)	none (no result: SW480 rerep)
CCOc1ccccc1N(CC(=O)NC(C)(C)C)C(=O)c1ccc(CN2CCOCC2)o1	KB-V1 MDR tox 15µM, MCF10A rereplic inconclusive
CC1CCN(Cc2c(O)ccc3c(=O)c(-c4nc5ccccc5s4)c(N)oc23)CC1	KB-V1 MDR tox inconclusive (no result: KCNH2 WT inh)
NS(=O)(=O)c1ccc(CCNC(=O)CNC(=O)c2ccc(Oc3ccccc3)cc2)cc1	KB-V1 MDR tox inconclusive
COc1ccc2ccc3cccc[n+]3c2c1	SW480 rerep inconclusive, MCF10A rereplic inconclusive, KB-3-1 tox 13µM
COc1ccc(C(=O)C2CCN(CC(=O)Nc3cc(C)cc(C)c3)CC2)cc1	KB-V1 MDR tox inconclusive, KCNH2 3.1 block inconclusive, MCF10A rereplic inconclusive
O=C(CSc1nc2ccc(NC(=O)CSc3nnnn3Cc3ccccc3)cc2s1)Nc1ccccc1	MCF10A rereplic inconclusive
C/C(=N\Nc1cc(C)nc(-c2ccccc2)n1)c1cccc([N+](=O)[O-])c1	MCF10A rereplic 0.73µM
Cc1ccccc1N1C(S)=C(C#N)C(=O)NC12CCCCC2	SW480 rerep inconclusive, MCF10A rereplic inconclusive
CCCN(CC(=O)Nc1ccc(Cl)cc1Cl)C(=O)/C=C/c1cc(OC)ccc1OC	KB-V1 MDR tox inconclusive (no result: SW480 rerep)
Cc1[nH]c2ccccc2c1C1=NNC(=Nc2ccc(F)cc2)SC1	SW480 rerep inconclusive, MCF10A rereplic 20.6µM, KB-3-1 tox inconclusive
CCOC(=O)C(NC(=O)CCl)(Nc1sc(C)c(CC)c1C#N)C(F)(F)F (centres undefined)	KB-V1 MDR tox inconclusive, SW480 rerep 16.4µM, MCF10A rereplic inconclusive
O=C(CSc1ccc2c(c1)OCCO2)Nc1ncc(Cl)cc1Cl	KB-V1 MDR tox 20.6µM
Cc1ccccc1NS(=O)(=O)c1ccc(C(=O)N2CCCCCCC2)cc1	KB-V1 MDR tox inconclusive, MCF10A rereplic inconclusive
Cc1ccc(S(=O)(=O)Nc2ccc(-c3csc(-c4ccccc4)n3)cc2)cc1	KB-V1 MDR tox inconclusive, SW480 rerep inconclusive, MCF10A rereplic 12µM
CCCC(=O)N1CCC(Cc2ccccc2)CC1	none
COc1ccccc1-n1cnc2cc(NCc3ccco3)ccc21	KB-V1 MDR tox 2.6µM, SW480 rerep 1.5µM, MCF10A rereplic 2.1µM, KB-3-1 tox 0.58µM
Cc1cc(C(=O)N/N=C/c2cc(Br)cc(Br)c2OC(=O)c2cccc(F)c2)n[nH]1	KB-V1 MDR tox inconclusive, SW480 rerep 0.92µM, MCF10A rereplic 15µM, KB-3-1 tox inconclusive
O=C(O)C(=O)Nc1ccc(NC(=O)C(c2ccccc2)c2ccccc2)cc1	none
CCCn1c(NC(=O)c2ccccc2Br)nc2ccccc21	KB-V1 MDR tox 9.2µM, MCF10A rereplic inconclusive, KB-3-1 tox inconclusive
Cc1cc(C)cc(NC(=S)N2CCN(CCO)CC2)c1	none
CCOCCCNC(=O)/C(C#N)=C/c1cc(C)c(O)c(C)c1	SW480 rerep inconclusive, MCF10A rereplic 23µM
COC(=O)c1c(NC(=O)c2ccccc2C(=O)O)sc2c1CCC2	none
Cc1nn(Cc2ccccc2)c(C)c1NC(=O)c1ccc([N+](=O)[O-])cc1[N+](=O)[O-]	KB-V1 MDR tox inconclusive, SW480 rerep 16.4µM
CC(C)(C)C1=C(C#N)C(c2cccnc2)C(C#N)=C(N)O1 (centres undefined)	none
CCOc1ccccc1N1CCN(C(=O)C2CSC3(C)CCC(=O)N23)CC1 (centres undefined)	KB-V1 MDR tox 18µM
